Assay [1] can be described thus: qHTS assay to identify small molecule agonists of the sonic hedgehog signaling (Shh) pathway (AID 1259368).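 Also: NIH/3T3-derived 3T3Gli1-Luc cells carrying a stable Gli1-driven firefly luciferase reporter; series mostly up to about 92 µM; nearly all actives have a fitted effect of over 15% in size.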 The method in brief:
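Luminescence was read after 30 min at room temperature with luciferase reagent. Before that, 3T3Gli1-Luc cells (NIH/3T3 clone, stable Gli1-Luc reporter; 2,000/well) were exposed to compounds for 24 hr at 37C, 5% CO2, compounds being added 4 hr post-plating.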
Background: Quantitative high-throughput screening tests each substance at several concentrations.

The nature of assay [2]: qHTS assay to identify small molecule antagonists of the sonic hedgehog signaling (Shh) pathway (AID 1259369). Also: nearly all actives have a fitted effect of over 45% in size. Also: potency is read from the fitted curve at half-maximal effect. The method in brief:
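Antagonist mode: compound added to 3T3 Gli1-Luc cells followed by conditioned-medium stimulation, 24 h at 37 C, 5% CO2. Inhibition taken as loss of Gli1-driven luciferase luminescence.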

Assay [3] has as its target Estrogen receptor beta (Homo sapiens) (UniProt Q92731). As to the kind of experiment: qHTS assay to identify small molecule agonists of the estrogen receptor beta (ER-beta) signaling pathway (AID 1259377; active = well fitted activation curve with a large enough effect in the signal ratio in the repeat runs, not every such curve was filed as active; the % refers to the signal ratio). A digest of the protocol:
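Ratiometric beta-lactamase FRET read-out came after 2 h substrate loading at room temperature. It followed 16 h compound treatment at 37C of GripTite HEK293T cells carrying a UAS-bla reporter, plated in 2% charcoal-stripped FBS medium.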

The target is the same in assay [4]. The experiment in a line: qHTS assay to identify small molecule antagonists of the estrogen receptor beta (ER-beta) signaling pathway (AID 1259378; active = well fitted inhibition curve with a large enough effect in the signal ratio in the repeat runs, not every such curve was filed as active; the % refers to the signal ratio; also: potency is read from the fitted curve at half-maximal effect). A digest of the protocol:
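Antagonist mode: compounds added to beta-lactamase reporter HEK293T ER-beta-UAS cells stimulated with E2 (1nM final), 16 hr at 37C. LiveBLAzer B/G FRET substrate, 2 hours room temperature, fluorescence read-out.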

Assay [5] in a line: qHTS assay to identify small molecule agonists of the androgen receptor (AR) signaling pathway in the presence of an antagonist - cell viability counter screen (AID 1259379; active = well fitted curve in the direction sought with a large enough effect in the repeat runs; an effect the other way counts as inactive or inconclusive; also: nearly all actives have a fitted effect of over 25% in size; also: potency is read from the fitted curve at half-maximal effect). A digest of the protocol:
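Cytotoxicity counter-screen run in the same wells as the nilutamide-challenged (3.0 µM final) AR agonist assay in MDA-kb2 cells. Compounds tested at 15 concentrations for 16 h, 37 °C without CO2; CellTiter-Fluor fluorescence read.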

The nature of assay [6]: qHTS assay to identify small molecule agonists of the estrogen receptor beta (ER-beta) signaling pathway - cell viability counter screen (AID 1259380; active = well fitted curve in the direction sought with a large enough effect in the repeat runs; an effect the other way counts as inactive or inconclusive; also: nearly all actives have a fitted effect of over 30% in size; also: potency is read from the fitted curve at half-maximal effect). A digest of the protocol: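 Cell viability counter screen: CellTiter-Glo luminescence (30 min, room temperature) measured in the same wells as the beta-lactamase readout, after 16 hr compound exposure at 37C of ER-beta-bla HEK293T cells in 2% charcoal-stripped FBS medium.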

A short description of assay [7]: qHTS assay to identify small molecule antagonists of the estrogen receptor beta (ER-beta) signaling pathway - cell viability counter screen (AID 1259382; active = well fitted curve in the direction sought with a large enough effect in the repeat runs; an effect the other way counts as inactive or inconclusive;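 also: HEK293T cells carrying ER-beta-UAS-bla reporter stimulated with estradiol; series mostly up to about 92 µM; nearly all actives have a fitted effect of over 55% in size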). A digest of the protocol:
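Cytotoxicity was measured in the same wells by CellTiter-Glo luminescence after 30 min at room temperature. Cells were ER-beta-bla HEK293T in charcoal-stripped serum, given compound together with 1 nM E2 and incubated 16 h at 37C.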

Assay [8] deals with Estrogen receptor (Homo sapiens) (UniProt P03372). The experiment in a line: qHTS assay to identify small molecule agonists of the estrogen receptor alpha (ER-alpha) signaling pathway in the presence of an antagonist (AID 1259383). Also: top concentration of the series differs between compounds; nearly all actives have a fitted effect of over 15% in size. The method in brief:
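Agonist-mode confirmation run in the presence of 10.0nM (final) ICI-182,780 antagonist. The reporter was ERE-driven luciferase in VM7Luc4E2 cells, grown in charcoal-stripped serum. Cells were exposed to 15-concentration compound series for 22hr, then ONE-Glo luminescence was read.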

The nature of assay [9]: qHTS assay to identify small molecule agonists or antagonists of the thyroid stimulating hormone receptor (TSHR) signaling pathway - wild type cell line counter screen (AID 1259384). Also: potency is read from the fitted curve at half-maximal effect. A digest of the protocol: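 Counter screen in untransfected Hek293: compounds (15-point titration, triplicate) plus phosphodiesterase inhibitor Ro20-1724 added after 18 h plating; 30 min RT. Intracellular cAMP via competitive d2/cryptate immunoassay, 1 h incubation.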

In assay [10] the target is Androgen receptor (Homo sapiens) (UniProt P10275). As to the kind of experiment: qHTS assay to identify small molecule agonists of the androgen receptor (AR) signaling pathway in the presence of an antagonist (AID 1259381). Also: nearly all actives have a fitted effect of over 15% in size. A digest of the protocol:
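Agonist-mode confirmation run against 3.0 uM final nilutamide: compounds titrated at 15 concentrations onto MDA-kb2 MMTV-luciferase reporter cells. Luminescence measured with ONE-Glo following 16 hr incubation, 37C, 0% CO2.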

Where “and” joins values, the source holds several entries; their conditions need not be identical. Equal entries are not always repeated. Inconclusive results are not listed. The source holds several records for some structures; these can differ, active in one and inactive in another. Calls of active or inactive are those of the source. Unless noted, calls follow the shape of the full dose curve.

Androgen receptor (Homo sapiens), sequence (P10275 whole entry, looked up): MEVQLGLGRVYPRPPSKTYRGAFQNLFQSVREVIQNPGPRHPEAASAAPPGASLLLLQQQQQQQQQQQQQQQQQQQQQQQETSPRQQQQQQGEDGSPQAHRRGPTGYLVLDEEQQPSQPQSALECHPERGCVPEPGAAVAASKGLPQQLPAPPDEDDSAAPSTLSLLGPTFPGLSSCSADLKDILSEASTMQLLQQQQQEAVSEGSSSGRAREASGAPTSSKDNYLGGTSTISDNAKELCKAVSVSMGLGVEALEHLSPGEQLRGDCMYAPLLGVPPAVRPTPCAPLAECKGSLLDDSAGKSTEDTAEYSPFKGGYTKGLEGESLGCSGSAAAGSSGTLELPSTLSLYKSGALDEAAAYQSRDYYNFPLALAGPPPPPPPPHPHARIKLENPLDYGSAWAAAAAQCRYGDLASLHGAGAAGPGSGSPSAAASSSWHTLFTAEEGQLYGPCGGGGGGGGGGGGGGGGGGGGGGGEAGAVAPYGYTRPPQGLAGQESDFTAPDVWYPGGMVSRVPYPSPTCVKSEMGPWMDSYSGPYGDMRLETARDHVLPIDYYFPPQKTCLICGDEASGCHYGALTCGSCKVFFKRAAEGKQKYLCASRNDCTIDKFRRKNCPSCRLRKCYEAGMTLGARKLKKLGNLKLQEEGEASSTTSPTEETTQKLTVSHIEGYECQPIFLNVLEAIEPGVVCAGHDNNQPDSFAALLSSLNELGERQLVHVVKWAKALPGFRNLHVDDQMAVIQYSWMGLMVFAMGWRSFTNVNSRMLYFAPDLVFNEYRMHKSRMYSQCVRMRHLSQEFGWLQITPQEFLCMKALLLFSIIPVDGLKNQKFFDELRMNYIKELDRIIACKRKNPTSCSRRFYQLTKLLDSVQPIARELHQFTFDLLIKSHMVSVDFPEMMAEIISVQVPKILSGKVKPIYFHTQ
Estrogen receptor (Homo sapiens), sequence (P03372 whole entry, looked up): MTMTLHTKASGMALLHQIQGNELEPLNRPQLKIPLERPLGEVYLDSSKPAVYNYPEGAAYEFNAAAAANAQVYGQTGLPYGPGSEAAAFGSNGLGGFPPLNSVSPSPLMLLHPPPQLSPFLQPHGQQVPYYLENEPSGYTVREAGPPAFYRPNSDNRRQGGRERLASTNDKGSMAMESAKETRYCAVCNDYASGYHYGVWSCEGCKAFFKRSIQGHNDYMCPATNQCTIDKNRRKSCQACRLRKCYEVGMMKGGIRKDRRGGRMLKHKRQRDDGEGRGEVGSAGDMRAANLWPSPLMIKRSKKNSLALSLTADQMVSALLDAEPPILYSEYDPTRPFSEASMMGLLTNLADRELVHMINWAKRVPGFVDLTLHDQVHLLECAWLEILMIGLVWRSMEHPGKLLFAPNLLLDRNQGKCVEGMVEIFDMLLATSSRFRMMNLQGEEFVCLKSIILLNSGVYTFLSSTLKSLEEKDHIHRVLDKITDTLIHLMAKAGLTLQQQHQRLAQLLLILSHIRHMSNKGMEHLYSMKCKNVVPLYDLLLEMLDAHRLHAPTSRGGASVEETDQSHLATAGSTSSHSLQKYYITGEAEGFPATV
Estrogen receptor beta (Homo sapiens), sequence (Q92731 whole entry, looked up): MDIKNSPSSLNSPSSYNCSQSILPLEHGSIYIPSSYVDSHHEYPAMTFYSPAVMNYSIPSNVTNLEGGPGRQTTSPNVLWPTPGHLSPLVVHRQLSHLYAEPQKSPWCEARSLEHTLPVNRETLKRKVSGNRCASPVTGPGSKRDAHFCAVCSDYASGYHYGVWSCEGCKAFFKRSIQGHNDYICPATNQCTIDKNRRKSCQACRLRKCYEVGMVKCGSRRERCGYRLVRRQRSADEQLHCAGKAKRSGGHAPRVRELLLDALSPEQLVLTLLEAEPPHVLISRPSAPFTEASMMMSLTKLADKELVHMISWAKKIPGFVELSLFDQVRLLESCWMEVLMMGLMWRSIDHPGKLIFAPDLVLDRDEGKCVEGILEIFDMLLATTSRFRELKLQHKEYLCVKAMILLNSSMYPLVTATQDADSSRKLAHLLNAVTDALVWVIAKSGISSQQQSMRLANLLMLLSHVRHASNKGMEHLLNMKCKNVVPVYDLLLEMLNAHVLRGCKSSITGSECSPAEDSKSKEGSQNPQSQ

Take `COc1ccccc1O`: the compound was classed as inactive in [1] and in assay [3]. In addition, the Potency entry in assay [2], in assay [4], in [5], in assay [6], in [7] and in assay [8] was “inactive” throughout. Besides, the Potency result in assay [9] is “inactive”.

As for `CCCCCCCCCCCCCCCCCC(=O)OCC(O)CO` (centres undefined), the compound was classed as inactive in assay [1] and in [3]. In addition, the Potency entry in assay [2], in assay [4], in assay [5], in assay [6], in [7] and in [8] was “inactive” throughout. In addition, in assay [9], the Potency result is “inactive”.

As for `CC(C)(C)NCC(O)c1ccc(O)c(CO)c1` (centres undefined), the compound was classed as inactive in assay [1] and in assay [3]. Also, the Potency result in [2], in assay [4], in [5], in assay [6], in assay [7] and in assay [8] was “inactive” throughout. For the same compound, the Potency in [9] was 15.8 nM (active) and 37.6 nM (active).

For `COc1ccc(O)cc1`, the compound was classed as inactive in assay [1], in assay [3] and in assay [10]. For the same compound, the Potency in assay [2] was 21.7 µM (active). Besides, the Potency result in assay [4], in [5], in assay [6], in assay [7] and in assay [9] was “inactive” each time.

Regarding `CC(=O)OC/C=C(C)/C=C/C=C(C)/C=C/C1=C(C)CCCC1(C)C`, the result in assay [1] and in [3] was inactive. Also, the Potency in [2] was 24.3 µM (active); in assay [4], 54.5 µM (active). Besides, the Potency entry in assay [5], in assay [6], in assay [7], in assay [8] and in assay [9] was “inactive” throughout.

`Cc1cccc(C)c1O`: the call in assay [1], in assay [3] and in assay [10] was inactive. Besides, the Potency result in assay [2], in assay [4], in assay [5], in assay [6], in [7] and in assay [8] was “inactive” in each case.

Turning to `CC(=O)Oc1ccccc1C(=O)O`, the compound was classed as inactive in assay [1], in assay [3] and in [10]. The Potency result in [2], in [4], in assay [5], in [6], in assay [7] and in assay [8] was “inactive” in each case. Further, the Potency entry in assay [9] was “inactive”.

As to `COc1cc(O)c(C(=O)c2ccccc2)cc1S(=O)(=O)O`, the call in assay [1], in assay [3] and in assay [10] was inactive. Moreover, the Potency entry in assay [2], in assay [4], in [5], in [6], in assay [7] and in [8] was “inactive” throughout. The Potency entry in assay [9] is “inactive”.

On to `CCN1CCCC1=O`, for which the outcome in [1] and in [3] was inactive. The Potency result in [2], in assay [4], in [5], in [6], in assay [7] and in [8] was “inactive” throughout. In addition, in [9], the Potency result is “inactive”.

In the case of `CCCCCCCCCCCCCC(=O)OC(C)C`, the call in [1], in [3] and in [10] was inactive. The Potency entry in [2], in assay [4], in assay [5], in assay [6], in assay [7] and in assay [8] was “inactive” throughout. Also, the Potency result in assay [9] was “inactive”.

On to `COc1cc2c(c(OC)c1OC)-c1ccc(OC)c(=O)cc1[C@@H](NC(C)=O)CC2`, for which the compound was called inactive in assay [1], in assay [3] and in [10]. Further, the Potency in assay [2] was 1.7 nM (active) and 2.4 nM (active); in [6], 27 µM (active) and inactive. Besides, the Potency result in [4], in assay [5], in assay [7] and in assay [8] was “inactive” in each case.

On to `COCC(C)N` (centres undefined), for which the compound was called inactive in [1], in assay [3] and in [10]. The Potency entry in assay [2], in assay [4], in assay [5], in [6], in [7] and in [8] was “inactive” throughout. The Potency entry in assay [9] is “inactive”.

Consider `NC(N)=NC(N)=NCCc1ccccc1`, for which the call in [1] and in assay [3] was inactive. For the same compound, the Potency entry in [2], in [4], in assay [6], in assay [7], in assay [8] and in assay [9] was “inactive” throughout. Also, the Potency in assay [5] was 48.3 µM (active) and 54.5 µM (active) and 26.6 µM (active).

Regarding `CC(C)Cc1ccc(C(C)C(=O)O)cc1` (centres undefined), the call in [1] and in assay [3] was inactive. In addition, the Potency result in assay [2], in [4], in assay [5], in assay [6], in assay [7] and in [8] was “inactive” each time. In addition, the Potency result in assay [9] is “inactive”.

Turning to `COCCOCCOC`, the call in [1], in [3] and in assay [10] was inactive. Also, the Potency entry in [2], in [4], in assay [5], in assay [6], in assay [7] and in [8] was “inactive” each time. In addition, in [9], the Potency result was “inactive”.

As to `CC(=O)c1ccc(S(=O)(=O)NC(=O)NC2CCCCC2)cc1`, the call in assay [1], in [3] and in assay [10] was inactive. Also, the Potency entry in assay [2], in assay [4], in assay [5], in [6], in [7] and in [8] was “inactive” in each case. In assay [9], the Potency entry is “inactive”.

Take `COC(=O)C1CCC(C(=O)OC)CC1` (centres undefined): the outcome in [1] and in [3] was inactive. The Potency entry in assay [2], in [4], in assay [5], in assay [6], in assay [7] and in assay [8] was “inactive” in each case. In assay [9], the Potency entry is “inactive”.

For the compound `Nc1cccc(N)c1`, the result in assay [1] and in assay [3] was inactive. For the same compound, the Potency result in assay [2], in assay [4], in assay [5], in [6] and in assay [7] was “inactive” throughout.

For `CCOC(=O)C(C)(C)Oc1ccc(Cl)cc1`, the compound was called inactive in assay [1] and in assay [3]. Further, the Potency result in assay [2], in [4], in assay [5], in [6], in assay [7] and in [8] was “inactive” throughout. In addition, in [9], the Potency result was “inactive”.

As to `Oc1cccc(O)c1`, the outcome in assay [1] and in [3] was inactive. Further, the Potency entry in [2], in assay [4], in assay [5], in assay [6], in assay [7] and in assay [8] was “inactive” in each case. In addition, the Potency entry in [9] was “inactive”.

The values above are taken from PubChem BioAssay (Tox21).
